Screening data as filed in PubChem BioAssay.
nsP2pro primary = inhibitors of chikungunya virus nsP2 protease | FRET peptide cleavage, nsP2pro, fluorescence 1 h | Potency, µM (highest dose often 24.9 µM), inactives show at the top dose activity change, negative = inhibition, actives largely listed as inhibitors | 1.1% of 31,000 active; also: nearly all actives have a fitted effect of over 60% in size
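Purified recombinant nsP2pro (150 nM final) in 10 mM Tris-HCl pH 8.0 with 0.01% Tween 20 was preincubated 15 min at room temperature with compound (7 concentrations, up to 25 uM). FRET peptide 2 substrate (2.5 uM final) was then added; fluorescence was read after 1 h.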
nsP2 cell sec = secondary cell-based test for CHIKV nsP2 protease inhibitors. shares compounds with nsP2pro primary. cell-based CHIKV nsP2 protease reporter assay. Potency, µM (doses to about 51.1 µM), inactives show at the top dose activity change, negative = inhibition, usual class: inhibitors. 10% of 450 active; also: nearly all actives have a fitted effect of over 70% in size
Target sequence (Q8JUX6 220-798 limits assumed): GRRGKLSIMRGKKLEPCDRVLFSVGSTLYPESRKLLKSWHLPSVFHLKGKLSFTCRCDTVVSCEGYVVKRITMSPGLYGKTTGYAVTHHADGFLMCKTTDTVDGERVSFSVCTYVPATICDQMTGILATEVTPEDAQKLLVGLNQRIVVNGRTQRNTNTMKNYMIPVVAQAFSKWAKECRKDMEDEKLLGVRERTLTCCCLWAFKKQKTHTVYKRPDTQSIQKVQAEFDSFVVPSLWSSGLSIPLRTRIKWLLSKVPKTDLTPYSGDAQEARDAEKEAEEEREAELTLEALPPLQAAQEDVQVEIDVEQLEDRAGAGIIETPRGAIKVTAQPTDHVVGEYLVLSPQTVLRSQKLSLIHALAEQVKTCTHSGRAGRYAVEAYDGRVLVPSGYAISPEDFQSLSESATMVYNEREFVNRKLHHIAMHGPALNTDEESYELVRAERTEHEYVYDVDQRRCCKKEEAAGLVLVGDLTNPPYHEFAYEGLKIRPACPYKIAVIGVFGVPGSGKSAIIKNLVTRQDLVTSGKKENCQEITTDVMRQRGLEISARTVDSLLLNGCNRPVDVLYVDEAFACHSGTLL
NSP2 full ctr = inhibits full-length CHIKV NSP2 enzyme; Full-length CHIKV NSP2 protease enzymatic counterscreen; Potency, µM (highest dose often 50.7 µM), for the others: at the top dose activity change, negative = inhibition, usual class: inhibitors; AID 1964101; shares compounds with nsP2pro primary; 39% of 410 active; also: nearly all actives have a fitted effect of over 65% in size
Furin counter = selectivity counter-screen for CHIKV nsP2 protease inhibitors: human furin. shares compounds with nsP2pro primary. Recombinant human furin enzymatic counterscreen, fluorogenic substrate. Potency, µM (highest dose often 50.6 µM), for inactives: top-dose activity change, negative = inhibition, usual class: inhibitors. 6% of 410 active. AID 1964102
NS23 peptide cs = nsP2pro inhibition on native NS2/3 peptide substrate. 34% of 410 active. shares compounds with nsP2pro primary. Purified CHIKV nsP2 protease, endogenous NS2/3 peptide cleavage. AID 1964103. Potency, µM (highest dose often 51 µM), inactives show at the top dose activity change, negative = inhibition, usual class: inhibitors; also: nearly all actives have a fitted effect of over 55% in size
Papain counter = inhibits papain in a CHIKV nsP2 protease selectivity counterscreen; shares compounds with nsP2pro primary; purified papain protease activity, enzymatic inhibition; Potency, µM (titrated, usually from 51 µM), without a hit: at the highest dose activity change, negative = inhibition, hits mostly inhibitors; 5% of 410 active; AID 1964104
nsP2pro confirm = confirmation of CHIKV nsP2 protease inhibitors. shares compounds with nsP2pro primary. CHIKV nsP2 protease enzymatic activity, qHTS. Potency, µM (series often up to 25.5 µM), without a hit: at the highest dose activity change, negative = inhibition, hits mostly inhibitors. 43% of 410 active; also: nearly all actives have a fitted effect of over 75% in size
HCV NS3 4A cs = selectivity counter-screen for CHIKV nsP2 protease inhibitors: HCV NS3/4A; shares compounds with nsP2pro primary; HCV NS3/4A protease biochemical counterscreen; Potency, µM (series often up to 50.9 µM), most hits filed as inhibitors; 20% of 410 active; AID 1964106; also: nearly all actives have a fitted effect of over 55% in size
* hit, by the source's call; i = inactive; ? = inconclusive; nt = no result given; ! = a repeat was not active; [ ] = another dose, or the depositor's remark. Many of the other results were omitted from the sample, so hits are more common in it than they were. Calls follow the shape of the full dose curve. % is scaled to controls: 0 for no effect and ±100 for the full control effect; potency is read from the fitted curve at half-maximal effect.

SMILES	nsP2pro primary	others
N#CC1=C2SCN(C3CCCCC3)CN2C(=O)CC1c1ccc(Cl)cc1 (stereo not drawn)	72.1%
NS(=O)(=O)C#Cc1ccccc1	7.85µM*	nsP2 cell sec=?;NSP2 full ctr=13µM*;Furin counter=-6.9%;NS23 peptide cs=?;Papain counter=-6.9%;nsP2pro confirm=6.34µM*;HCV NS3 4A cs=i
C[N+](C)(C)CCOP(=O)([O-])OP(=O)(O)OC[C@H]1O[C@@H](n2ccc(N)nc2=O)[C@H](O)[C@@H]1O	-6.4%
O=C(/C=C/c1ccc(O)cc1)O[C@H]1[C@@H]2C=CO[C@@H](O[C@@H]3O[C@H](CO)[C@@H](O)[C@H](O)[C@H]3O)[C@@H]2[C@@]2(CO)O[C@@H]12	-5.9%[10 µM]
COc1ccccc1NC(=O)CCCOc1cc(=O)n(C)c2ccccc12	-12.8%
O=C(Nc1ccc(-c2nc3ccccc3[nH]2)cc1)c1ccc2sccc2c1	-10.7%
O=C(Nc1ncc(Cc2ccc(C(F)(F)F)cc2)s1)c1cn(-c2ccccc2)cn1	-4.0%
O=C(N[C@H](c1ccccn1)C1CC(O)C1)c1ccc(Cn2cccn2)o1 (stereo partly drawn)	-10.9%
CC(=O)OC1C(O)CC(O[C@@H]2O[C@H](CO)[C@@H](O)[C@H](O)[C@H]2O)C2CCC3C(=O)OC(c4ccoc4)CC3(C)C21 (stereo partly drawn)	?	nsP2 cell sec=4.0%[17.6 µM];NSP2 full ctr=5.2%[17.3 µM];Furin counter=8.8%[17.3 µM];NS23 peptide cs=-2.3%[17.2 µM];Papain counter=-5.2%[17.2 µM];nsP2pro confirm=-18.7%[8.62 µM];HCV NS3 4A cs=i
CCCCOc1ccc(C(=O)CCN2CCCCC2)cc1	2.21µM*	nsP2 cell sec=?;NSP2 full ctr=10.3µM*;Furin counter=?;NS23 peptide cs=13µM*;Papain counter=?;nsP2pro confirm=8.96µM*;HCV NS3 4A cs=i
O=C(Nc1ccccc1F)C1CN(C2CCCCC2)C(=O)N1 (stereo not drawn)	i
Cc1cnc(C2CCOCC2)n1CC1CCN(C(=O)c2cccnc2)CC1	-4.1%
O=C(Nc1ccccc1F)N[C@H]1N=C(c2ccccc2)c2ccccc2NC1=O	-13.9%
CC(=O)c1ccc(NC(=O)N[C@H]2CO[C@H]3[C@@H]2OC[C@@H]3Nc2nccc(-c3ccco3)n2)cc1	-11.1%
Cc1ccc(NC(=O)C(=O)NC2CC(C)(C)NC(C)(C)C2)cc1	-4.8%
O=C(O)c1ccc(OCCCOc2ccc(C(=O)O)cc2)cc1	3.5%
Cc1c(P(=S)(c2ccccc2)c2ccccc2)c2ccccc2n1C(=O)NCc1ccccc1	-6.9%
Cc1cccc(-n2cnc3cc(C(=O)N4CCCC(c5ccccc5)C4)ccc32)c1 (stereo not drawn)	1.2%
Cc1ccc(OCCn2c(CCNC(=O)c3cc(N)ccc3N)nc3ccccc32)cc1	-0.5%
[Mn].[O]=[Mn][OH].[O]=[Mn][OH]	-3.3%
CCCCCS(=O)(=O)c1oc(-c2cccs2)nc1S(=O)(=O)c1ccc(C)cc1	-16.3%
COC(=O)C1=CO[C@@H](O[C@@H]2O[C@H](CO)[C@@H](O)[C@H](O)[C@H]2O)[C@@H]2C(C)CC(=O)[C@]12O (stereo partly drawn)	8.3%[10 µM]
C=C1C(=O)OC2/C=C(/C)C3=CC(=O)C(C)(CC(OC(=O)/C(C)=C/COC(C)=O)C12)O3 (stereo not drawn)	-5.8%[10 µM]
C=CC(=O)N1CCCN(c2cc(NCCC(=O)O)nc(-c3ccccn3)n2)CC1	135.9%
Cc1noc(C)c1-c1cnc(Nc2ccc(CN3CCN(C)CC3)cc2)c2c1CCO2	-9.1%[39.2 µM]
SMILES	nsP2pro primary	others
OCc1ccc(-c2ccc3ncnc(NCc4nccs4)c3c2)o1	8.91µM*	nsP2 cell sec=?;NSP2 full ctr=10.3µM*;Furin counter=-13.2%;NS23 peptide cs=20.6µM*;Papain counter=17.1%;nsP2pro confirm=?;HCV NS3 4A cs=3.66µM*
CCOc1ccc(Cc2cc([C@@H]3O[C@H](CO)[C@@H](O)[C@H](O)[C@H]3O)ccc2Cl)cc1	-4.6%
CC1=C2C[C@@]3(C)C(CCC[C@@H]3C)C(O)C2OC1=O (stereo partly drawn)	9.88µM*	nsP2 cell sec=-11.2%;NSP2 full ctr=13µM*;Furin counter=-1.5%;NS23 peptide cs=?;Papain counter=?;nsP2pro confirm=7.11µM*;HCV NS3 4A cs=i
O=C(O)C1=C(CSc2nnnn2CS(=O)(=O)O)CS[C@@H]2[C@@H](NC(=O)[C@H](O)c3ccccc3)C(=O)N12	-22.7%
Oc1c(Br)cc(Br)cc1CNC1CCC(O)CC1 (stereo not drawn)	8.81µM*	nsP2 cell sec=-6.8%;NSP2 full ctr=-4.6%;Furin counter=3.6%;NS23 peptide cs=-7.0%;Papain counter=-7.2%;nsP2pro confirm=-17.3%;HCV NS3 4A cs=i
O=C(NCc1c[nH]c2ncccc12)c1cccnc1	2.7%[39.2 µM]
CNc1nc2c(s1)C(c1cccc(F)c1)CC(=O)N2 (stereo not drawn)	3.16µM*	nsP2 cell sec=44.2%;NSP2 full ctr=?;Furin counter=8.4%;NS23 peptide cs=10.3µM*;Papain counter=55.3%;nsP2pro confirm=5.65µM*;HCV NS3 4A cs=i
CC1CCN(c2ccc(NC(=O)c3cccc(Cl)c3)cc2C(=O)O)CC1	4.47µM*	nsP2 cell sec=?;NSP2 full ctr=-0.7%;Furin counter=?;NS23 peptide cs=0.461µM*;Papain counter=5.2%;nsP2pro confirm=7.11µM*;HCV NS3 4A cs=3.26µM*
CCOc1ccc(CNC(=O)COc2cc(=O)n(C)c3ccccc23)cc1	?	nsP2 cell sec=2.3%
Cc1ccnc(NC(=S)N2CCN(c3cccc(C(F)(F)F)c3)C2)c1	3.8%
Cc1cc(Nc2ccccc2C(=O)O)ccc1Cl	3.51µM*	nsP2 cell sec=-5.3%;NSP2 full ctr=13µM*;Furin counter=-10.3%;NS23 peptide cs=?;Papain counter=?;nsP2pro confirm=2µM*;HCV NS3 4A cs=i
CC(C)CCC[C@@H](C)[C@H]1CC[C@H]2[C@@H]3CC=C4C[C@@H](O)CC[C@]4(C)[C@@H]3CC[C@]12C	5.2%[10 µM]
CC(C)Nc1cccnc1N1CCN(C(=O)c2cc3cc(NS(C)(=O)=O)ccc3[nH]2)CC1	1.76µM*!	nsP2 cell sec=-1.2%;NSP2 full ctr=?;Furin counter=-6.5%;NS23 peptide cs=?;Papain counter=-1.5%;nsP2pro confirm=?;HCV NS3 4A cs=i
Cc1ccc(-c2ccc(=O)n(CC(=O)NCCCc3ccco3)n2)cc1	-23.6%
COc1cccc(CN2CCC3(CC2)COc2ccccc2CN3)c1	0.7%
C=C1CCC2C(C)(CO)C(O)CCC2(C)C1C/C=C1\C=COC1=O (stereo not drawn)	6.5%
CS(=O)(=O)Nc1ccc(OCC(=O)N2CCN(c3ccc(F)cc3)CC2)nc1	-14.8%
O=C(O)c1ccccc1Nc1cc(Cl)ccc1C(=O)O	-16.7%[10 µM]
CC1(C)S[C@H]2[C@H](NC(=O)[C@@H](N)c3ccc(O)cc3)C(=O)N2[C@H]1C(=O)O	81.2%
Cc1ccc(C(=O)OCc2ccc([C@@H](CN)C(=O)Nc3ccc4cnccc4c3)cc2)c(C)c1	105.1%[10 µM]
